High-throughput results (PubChem BioAssay)
Bfl-1 A1 inh – caspase 3/7 activation in MEF A1-2A-BIM cells, primary screen, A1 inhibitor project, cell-based, luminescence, HTS; caspase activation, % (no concentration beside the values); AID 2462, 2010; Caspase-Glo 3/7 luminescence, 3 h; percent of clofoctol response, vehicle zero; 0.066% of 330,000 active;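 active = over half of replicate activation scores above 10%, or exactly half above 10 with the replicate mean above 10; inconclusive = replicate mean below 10 yet half the replicates above 10; inactive = over half of replicates below 10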
VLA-4 inh – inhibition in human VLA-4 binding assay, primary screen, VLA-4 allosteric modulator project, MLPCN library, flow cytometry, VLA-4 expressing cells; AID 2557, 2010; 0.2% of 330,000 active; ligand binding flow cytometry; inhibition, % (about 7 µM as worked out from the volumes in the protocol); Integrin alpha-4 (Homo sapiens), P13612; in the data active = inhibition above about 50%
ALR inh – inhibitors of human ALR sulfhydryl oxidase, primary screen, biochemical, H2O2 detection, HRP-luminol luminescence, single point | FAD-linked sulfhydryl oxidase ALR (Homo sapiens), P55789 | purified ALR, DTT oxidation | inhibition, % (concentration not given with the values) | 3.8% of 290,000 active;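 active = mean replicate inhibition above about 79%, with every replicate also reaching it, limit read from the data; inconclusive = only one of the two criteria met; inactive = mean below limit and not every replicate reaching it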
Mot1-301 SUMO – yeast Mot1-301 growth rescue at high temperature, primary screen, SUMOylation pathway inhibitor project, S. cerevisiae, ATP luminescence, 38.5C; 1% of 320,000 active; growth rescue, % at 18.8 µM; S. cerevisiae Mot1-301 growth rescue; percent above DMSO median, 100 means doubled;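 active = every valid replicate shows activation above 250% relative to neutral control wells; inactive = the rest, any valid replicate at or below 250%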
AHR activator – AHR activators, primary screen, cell-based, luminescence, luciferase reporter, human; Aryl hydrocarbon receptor (Homo sapiens), P35869; AHR-responsive luciferase reporter cells; activation, % at 5 µM; 2.5% of 320,000 active; in the data active = activation above about 47%
Target sequence (P35869 whole entry, looked up): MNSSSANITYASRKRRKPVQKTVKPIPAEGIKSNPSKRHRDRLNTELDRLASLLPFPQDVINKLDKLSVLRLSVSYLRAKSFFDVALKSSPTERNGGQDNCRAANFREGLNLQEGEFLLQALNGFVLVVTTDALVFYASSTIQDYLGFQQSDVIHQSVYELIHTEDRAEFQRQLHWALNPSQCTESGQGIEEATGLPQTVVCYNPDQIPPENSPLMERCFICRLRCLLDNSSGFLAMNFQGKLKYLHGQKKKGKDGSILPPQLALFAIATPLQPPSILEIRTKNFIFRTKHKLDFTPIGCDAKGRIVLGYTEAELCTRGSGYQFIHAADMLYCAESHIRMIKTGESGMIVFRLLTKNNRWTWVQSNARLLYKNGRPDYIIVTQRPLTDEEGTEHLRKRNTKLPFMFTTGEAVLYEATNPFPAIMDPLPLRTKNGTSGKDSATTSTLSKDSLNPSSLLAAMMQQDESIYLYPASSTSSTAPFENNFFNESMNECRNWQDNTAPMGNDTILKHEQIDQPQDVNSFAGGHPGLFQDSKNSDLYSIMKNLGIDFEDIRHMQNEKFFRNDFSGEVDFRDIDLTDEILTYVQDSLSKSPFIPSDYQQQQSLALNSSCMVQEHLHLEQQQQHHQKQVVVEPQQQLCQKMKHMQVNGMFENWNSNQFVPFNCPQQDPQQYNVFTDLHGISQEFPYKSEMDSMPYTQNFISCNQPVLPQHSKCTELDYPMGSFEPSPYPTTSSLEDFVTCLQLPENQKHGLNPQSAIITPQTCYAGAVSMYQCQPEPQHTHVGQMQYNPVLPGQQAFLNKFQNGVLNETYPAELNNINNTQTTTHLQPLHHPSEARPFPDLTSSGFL
Efflux pump inh – inhibitors of Candida efflux pumps in yeast, primary screen, S. cerevisiae, Nile Red, multiplex; S. cerevisiae Candida pump triplex; inhibition, % at 10 µM; 0.44% of 330,000 active;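 active = plate passing quality check with inhibition over a set limit, or well fluorescence over plate mean plus 4 SD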;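 also: Nile Red retained in pooled yeast measured as flow cytometry median fluorescence; higher means more Nile Red kept so more efflux inhibition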
Numbers stand for hits; 0 = inactive; ? = inconclusive; - = not tested or not shown. Hits are enriched below; roughly 7.2% of the tested compounds scored in any of these assays.

SMILES | Bfl-1 A1 inh | VLA-4 inh | ALR inh | Mot1-301 SUMO | AHR activator | Efflux pump inh
Cc1nn(Cc2ccccc2)c(C)c1/C=N/NC(=O)c1cccnc1 | 0 | 0 | 0 | 0 | 71 | 0
COc1ccc(NC2CCCN(C(=O)c3cccc(N4CCNC4=O)c3)C2)cc1 (stereo not given) | 0 | 0 | 99 | 0 | 0 | 0
COc1ccc(C/C(C)=N/NC(=S)Nc2ccccc2)cc1 | 0 | 0 | 82 | 0 | 0 | 0
CCN(CC(=O)Nc1cc(C)nn1-c1nc(C)cc(C)n1)Cc1ccccc1 | 0 | 0 | - | 0 | 0 | 0
CCOC(=O)c1c(C)n(C)c2cc(Br)c(C)cc12 | 0 | 0 | - | 0 | 0 | 0
O=C(N/N=C\c1cn[nH]c1-c1ccccc1)c1cccnc1 | 0 | 0 | 0 | 0 | 72 | 0
N#CCCn1cc(/C=N/O)c(-c2ccc(-c3ccccc3)cc2)n1 | 0 | 0 | 0 | 0 | 0 | 0
O=C(O)C1=CC(=C(c2ccc(O)c(C(=O)O)c2)c2ccc(O)c(C(=O)O)c2)C=CC1=O | 0 | 0 | 97 | 0 | 0 | 0
Cc1ccc(NC(=O)c2cc(=O)c3ccccc3o2)cc1 | 0 | 0 | 0 | 0 | 55 | 0
N/C(=N/OC(=O)c1ccccc1Cl)c1ncc([N+](=O)[O-])s1 | 0 | 0 | 0 | 0 | 54 | 0
Cc1ccc(CNC(=O)C2CCN(c3nnc(N4CCCC4=O)s3)CC2)cc1 | 0 | 0 | 0 | 0 | 0 | 0
CN1CCN(CCC(=O)Nc2ccc3c(c2)OCO3)CC1 | 0 | 0 | 0 | 0 | 0 | 0
CN1CCN(C(=S)c2ccc(OCC(=O)Nc3cccc(C(F)(F)F)c3)cc2)CC1 | 0 | 0 | 0 | 0 | 0 | 0
CCc1ccc(NC(=O)C2CCCCC2C(=O)O)cc1 (stereo not given) | 0 | 0 | 0 | 0 | 0 | 0
CCN(CCNC(=O)c1ccc(CSc2nc3ccncc3[nH]2)cc1)c1ccccc1 | 0 | 0 | 97.8 | 0 | 0 | 0
C/C(=N\Nc1cccc(C(=O)O)c1)c1ccc(Cl)s1 | 0 | 0 | 98 | 0 | 0 | 0
CC(=O)c1ccc(NC(=S)NC(=O)c2c(Cl)c(C)nn2C)cc1 | 0 | 0 | 0 | 0 | 0 | 0
O=C(COC(=O)c1cncc(Br)c1)NCc1ccco1 | 0 | 0 | 0 | 413.6 | 0 | 0
Cc1ccc(C(=O)Nc2nccc(-c3cccs3)n2)cc1 | 0 | 0 | 0 | 0 | 71 | 0
O=C(NCCc1ccc(O)cc1)c1ccc(Cl)cc1 | 0 | 0 | 79 | 0 | 0 | 0
CC(=O)c1ccc(NC(=O)c2cc3ccccc3o2)cc1 | 0 | 0 | 0 | 0 | 0 | 0
O=C1COc2ccc(C(=O)/C=C/c3ccccc3)cc2N1 | 0 | 0 | 97 | 0 | 0 | 0
CCC1C(=O)N=C(SCC(=O)Nc2ccc(Br)cn2)NC1=O (stereo not given) | 0 | 0 | 99 | 0 | 0 | 0
C=CC[n+]1c(C)csc1Nc1cccc(Br)c1 | 0 | 0 | 97 | 0 | 0 | 0
CCOc1ccccc1CN1CCN(Cc2[nH]c3ccccc3c2C)CC1CCO (stereo not given) | 0 | 0 | 0 | 0 | 51 | 0
SMILES | Bfl-1 A1 inh | VLA-4 inh | ALR inh | Mot1-301 SUMO | AHR activator | Efflux pump inh
CCCCNc1c(N)n(CCC)c(=O)[nH]c1=O | 0 | 0 | 0 | 0 | 0 | 0
COC1=C/C(=C/c2c(O)c(C#N)c3ccccn23)C=CC1=O | 0 | 0 | 91.2 | 0 | 0 | 0
O=C(NNc1c2ccccc2nc2ccccc12)c1ccc(O)cc1O | 0 | 0 | 98 | 0 | 0 | 0
Oc1c(C=Nc2ccccc2Cl)[nH]c2ccccc12 | 0 | 0 | 0 | 0 | 57 | 0
COc1cc(/C=C/c2[nH]c(=O)[nH]c(=O)c2[N+](=O)[O-])cc(OC)c1O | 0 | 0 | 95 | 0 | - | 0
Nc1nc(CSc2ncccn2)nc(Nc2ccccc2)n1 | 0 | 0 | 0 | 0 | 0 | 0
CN(C)S(=O)(=O)c1ccc(C(=O)Oc2cc(=O)[nH]c3ccccc23)cc1 | 0 | 0 | 0 | 465 | 0 | 0
Nc1ccc(C(=O)NC2CCSc3ccccc32)cc1[N+](=O)[O-] (stereo not given) | 0 | 0 | 0 | 0 | 0 | 0
COc1cc2[nH]c3ccccc3c2cc1C | 0 | 0 | 81.0 | 0 | 0 | 0
Cc1ccc(S(=O)(=O)NCCc2nnc3ccc(SCC(=O)Nc4nc5ccccc5s4)nn23)cc1 | 0 | 0 | 0 | - | 0 | 0
COc1ccc(C(=O)NC(Cn2ccnc2)C(C)(C)C)cc1OC1CCN(C(C)C)CC1 (stereo not given) | 0 | 0 | 0 | 0 | 0 | 0
CCc1ccccc1NC(=O)CCN1C(=O)c2ccccc2C1=O | 0 | 0 | 0 | 0 | 0 | 0
Cc1noc(C)c1CSc1nc2ccccc2n1CCc1ccccc1 | 0 | 0 | 95.1 | 0 | 0 | 0
CC(=O)Nc1c(O)c2ccccc2[nH]c1=O | 0 | 0 | 0 | 0 | 0 | 0
CC1(C)CC(=O)c2cnn(-c3nc4ccccc4[nH]3)c2C1 | 0 | 0 | 94 | 0 | 0 | 0
CCCCCC1(C)NC(=S)N(c2ccccc2)N1 (stereo not given) | 0 | 0 | 0 | 300 | 0 | 0
COc1ccc(NC(=O)Nc2ccncc2)c(OC)c1 | 0 | 0 | 0 | 0 | 0 | 0
CC1Cc2c([nH]c3ccccc23)C2c3ccccc3CN12 (stereo not given) | 0 | 0 | - | 0 | 57 | 0
COc1cccc(N2CCN(c3ccc4nnc(CCC(=O)Nc5cccc(C(C)=O)c5)n4n3)CC2)c1 | 0 | 0 | 0 | 0 | 0 | 0
C=CCn1c(SCC(=O)NCCOC)nnc1-c1cc2c(s1)CCC(CC)C2 (stereo not given) | 0 | 0 | 0 | 0 | 0 | 0
COc1ccccc1NC(=O)c1ccc(NC(=O)COC(=O)c2cncc(Br)c2)cc1 | 0 | 0 | 0 | 0 | 50.3 | 0
O=C(c1ccccc1)c1cccc(NC(=O)c2ccco2)c1 | 0 | 0 | 0 | - | 0 | 0
O=C(NCCN1CCN(c2ccccc2)CC1)c1cccn2c(=O)c3cc(Cl)ccc3nc12 | 0 | 0 | 0 | 0 | 94 | 0
CC1=NOC(=O)/C1=C\c1ccc(-c2cc(Cl)ccc2Cl)o1 | 0 | 0 | 0 | 0 | 0 | 0
N#C/C(=C\c1ccccc1OCC(=O)O)c1nc2ccccc2[nH]1 | 0 | 0 | 98 | 0 | 0 | 0
SMILES | Bfl-1 A1 inh | VLA-4 inh | ALR inh | Mot1-301 SUMO | AHR activator | Efflux pump inh
O=C(NCCN1CCN(c2cccc(Cl)c2)CC1)c1ccc(CSc2nc3ccncc3[nH]2)cc1 | 0 | 0 | 0 | 0 | 0 | 0
Cc1c(NS(=O)(=O)c2ccccc2)cc(Cl)c(O)c1C | 0 | 0 | 99 | 0 | 0 | 0
NC(=S)Nc1nccc(-c2cccs2)n1 | 0 | 0 | 0 | 0 | 0 | 0
O=C(CCNS(=O)(=O)c1ccc(F)c(F)c1)NCCN1CCOCC1 | 0 | 0 | 0 | 0 | 0 | 0
O=C(CCCn1c(=S)[nH]c2ccc(Br)cc2c1=O)NCc1ccccn1 | 0 | 0 | 0 | 0 | 0 | 0
O=C(NNC(=O)c1ccccc1O)c1cc2ccccc2o1 | 0 | 0 | 0 | 0 | 68 | 0
